Assay results reported in the supplement of paper PMC8728848.
The entries come from a sample that favours the strongest signals as a whole.

How the values were obtained:
Assay in all cases: glycan array binding signal (z-score within array); higher = stronger binding
Conditions in all cases: glycan notation: IUPAC condensed, linker removed
Fuc(a1-2)Gal(b1-3)GalNAc = biological target: Fuc(a1-2)Gal(b1-3)GalNAc
Outline: (§1)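 The binding signal is a Z-score computed within each array and averaged over linkers. Arrays of the same protein sequence at different concentrations or buffers were also averaged together. Data originate from 3228 arrays in the Consortium for Functional Glycomics database, kept only where the protein sequence was available.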

Fuc(a1-2)Gal(b1-4)Glc6S = biological target: Fuc(a1-2)Gal(b1-4)Glc6S
Outline: as §1

Fuc(a1-2)Gal(b1-4)GlcNAc = biological target: Fuc(a1-2)Gal(b1-4)GlcNAc
Outline: as §1

[1] = biological target: Fuc(a1-2)Gal(b1-4)GlcNAc(b1-2)Man(a1-3)[Fuc(a1-2)Gal(b1-4)GlcNAc(b1-2)Man(a1-6)]Man(b1-4)GlcNAc(b1-4)GlcNAc
Outline: as §1

[2] = biological target: Fuc(a1-2)Gal(b1-4)GlcNAc(b1-3)Gal(b1-4)GlcNAc
Outline: as §1

[3] = biological target: Fuc(a1-2)Gal(b1-4)GlcNAc(b1-3)Gal(b1-4)GlcNAc(b1-3)Gal(b1-4)GlcNAc
Outline: as §1

[4] = biological target: Fuc(a1-2)Gal(b1-4)GlcNAc(b1-3)[Fuc(a1-2)Gal(b1-4)GlcNAc(b1-6)]GalNAc
Outline: as §1

[5] = biological target: Fuc(a1-2)Gal(b1-4)GlcNAc6S
Outline: as §1

[6] = biological target: Fuc(a1-2)Gal(b1-4)[Fuc(a1-3)]GlcNAc
Outline: as §1

[7] = biological target: Fuc(a1-2)Gal6S(b1-4)Glc6S
Outline: as §1

[8] = biological target: Fuc(a1-2)[Gal(a1-3)]Gal(b1-3)GlcNAc(b1-2)Man(a1-3)[Fuc(a1-2)[Gal(a1-3)]Gal(b1-3)GlcNAc(b1-2)Man(a1-6)]Man(b1-4)GlcNAc(b1-4)GlcNAc
Outline: as §1

[9] = biological target: Fuc(a1-2)[Gal(a1-3)]Gal(b1-4)GlcNAc(b1-2)Man(a1-3)[Fuc(a1-2)[Gal(a1-3)]Gal(b1-4)GlcNAc(b1-2)Man(a1-6)]Man(b1-4)GlcNAc(b1-4)[Fuc(a1-6)]GlcNAc
Outline: as §1

[10] = biological target: Fuc(a1-2)[Gal(a1-3)]Gal(b1-4)[Fuc(a1-3)]Glc
Outline: as §1

[11] = biological target: Fuc(a1-2)[Gal(a1-3)]Gal(b1-4)[Fuc(a1-3)]GlcNAc(b1-3)GalNAc
Outline: as §1

[12] = biological target: Fuc(a1-2)[GalNAc(a1-3)]Gal
Outline: as §1

Fuc(a1-3)GlcNAc = biological target: Fuc(a1-3)GlcNAc
Outline: as §1

[13] = biological target: Fuc(a1-3)[Gal(b1-4)]GlcNAc(b1-4)Gal(b1-4)[Fuc(a1-3)]GlcNAc(b1-4)Gal(b1-4)[Fuc(a1-3)]GlcNAc
Outline: as §1

[14] = biological target: Gal(a1-3)Gal(b1-4)GlcNAc(b1-3)GalNAc
Outline: as §1

[15] = biological target: Gal(a1-3)Gal(b1-4)[Fuc(a1-3)]GlcNAc(b1-2)Man(a1-3)[Gal(a1-3)Gal(b1-4)[Fuc(a1-3)]GlcNAc(b1-2)Man(a1-6)]Man(b1-4)GlcNAc(b1-4)GlcNAc
Outline: as §1

Gal(a1-6)Glc = biological target: Gal(a1-6)Glc
Outline: as §1

Gal(b1-3)GalNAc = biological target: Gal(b1-3)GalNAc
Outline: as §1

[16] = biological target: Gal(b1-3)GlcNAc(b1-3)Gal(b1-4)Glc
Outline: as §1

[17] = biological target: Gal(b1-3)[Fuc(a1-4)]GlcNAc(b1-3)Gal(b1-4)[Fuc(a1-3)]GlcNAc
Outline: as §1

[18] = biological target: Gal(b1-4)GlcNAc(b1-2)Man(a1-3)[Gal(b1-4)GlcNAc(b1-2)Man(a1-6)]Man(b1-4)GlcNAc(b1-4)[Fuc(a1-6)]GlcNAc
Outline: as §1

[19] = biological target: Gal(b1-4)GlcNAc(b1-2)[Gal(b1-4)GlcNAc(b1-4)]Man(a1-3)[GlcNAc(b1-4)][Gal(b1-4)GlcNAc(b1-2)[Gal(b1-4)GlcNAc(b1-6)]Man(a1-6)]Man(b1-4)GlcNAc(b1-4)GlcNAc
Outline: as §1

[20] = biological target: Gal(b1-4)GlcNAc(b1-2)[Gal(b1-4)GlcNAc(b1-6)]Man(a1-6)[Gal(b1-4)GlcNAc(b1-2)Man(a1-3)]Man(b1-4)GlcNAc(b1-4)GlcNAc
Outline: as §1

[21] = biological target: Gal(b1-4)GlcNAc(b1-2)[Gal(b1-4)GlcNAc(b1-6)]Man(a1-6)[GlcNAc(b1-4)][Gal(b1-4)GlcNAc(b1-2)Man(a1-3)]Man(b1-4)GlcNAc(b1-4)GlcNAc
Outline: as §1

[22] = biological target: Gal(b1-4)GlcNAc(b1-3)Gal(b1-3)GlcNAc
Outline: as §1

[23] = biological target: Gal(b1-4)GlcNAc(b1-3)GalNAc
Outline: as §1

Gal4S(b1-4)GlcNAc = biological target: Gal4S(b1-4)GlcNAc
Outline: as §1

[24] = biological target: GalNAc(a1-3)GalNAc(b1-3)Gal(a1-4)Gal(b1-4)GlcNAc
Outline: as §1

[25] = biological target: GalNAc(b1-3)Gal(a1-6)Gal(b1-4)Glc
Outline: as §1

[26] = biological target: GlcNAc(a1-6)Gal(b1-4)GlcNAc
Outline: as §1

Kdn(a2-3)Gal(b1-4)GlcNAc = biological target: Kdn(a2-3)Gal(b1-4)GlcNAc
Outline: as §1

[27] = biological target: Neu5Ac(a2-3)Gal(b1-4)[Fuc(a1-3)]GlcNAc(b1-3)Gal
Outline: as §1

[28] = biological target: Neu5Ac(a2-3)Gal(b1-4)[Fuc(a1-3)]GlcNAc(b1-3)Gal(b1-4)GlcNAc
Outline: as §1

[29] = biological target: Neu5Ac(a2-6)Gal(b1-4)GlcNAc(b1-2)Man(a1-3)[Neu5Ac(a2-6)Gal(b1-4)GlcNAc(b1-2)Man(a1-6)]Man(b1-4)GlcNAc(b1-4)GlcNAc
Outline: as §1

[30] = biological target: Neu5Gc(a2-6)Gal(b1-4)GlcNAc
Outline: as §1

B1: CV-2L (Chromobacterium violaceum), Q7NX84 (protein)
chain: MAQQGVFTLPARINFGVTVLVNSAATQHVEIFVDNEPRAAFSGVGTGDNNLGTKVINSGSGNVRVQITANGRQSDLVSSQLVLANKLNLAVVGSEDGTDMDYNDSIVILNWPLG
glycan array binding signal (z-score) (Fuc(a1-2)Gal(b1-3)GalNAc): 0.156 | glycan array binding signal (z-score) (Fuc(a1-2)Gal(b1-4)Glc6S): 4.43 | glycan array binding signal (z-score) (Fuc(a1-2)Gal(b1-4)GlcNAc): 5.39 | glycan array binding signal (z-score) [1]: 5.17 | glycan array binding signal (z-score) [2]: 5.68 | glycan array binding signal (z-score) [3]: 5.57 | glycan array binding signal (z-score) [4]: 5.71 | glycan array binding signal (z-score) [5]: 5.42 | glycan array binding signal (z-score) [6]: 0.928 | glycan array binding signal (z-score) [7]: 4.37 | glycan array binding signal (z-score) [8]: -0.292 | glycan array binding signal (z-score) [9]: -0.257 | glycan array binding signal (z-score) [10]: -0.019 | glycan array binding signal (z-score) [11]: -0.294 | glycan array binding signal (z-score) [12]: -0.2 | glycan array binding signal (z-score) (Fuc(a1-3)GlcNAc): 1.49 | glycan array binding signal (z-score) [13]: -0.252 | glycan array binding signal (z-score) [14]: -0.341 | glycan array binding signal (z-score) [15]: -0.319 | glycan array binding signal (z-score) (Gal(a1-6)Glc): -0.347 | glycan array binding signal (z-score) (Gal(b1-3)GalNAc): -0.341 | glycan array binding signal (z-score) [16]: -0.304 | glycan array binding signal (z-score) [17]: 0.831 | glycan array binding signal (z-score) [18]: -0.275 | glycan array binding signal (z-score) [19]: -0.334 | glycan array binding signal (z-score) [20]: -0.307 | glycan array binding signal (z-score) [21]: -0.316 | glycan array binding signal (z-score) [22]: -0.343 | glycan array binding signal (z-score) [23]: -0.342 | glycan array binding signal (z-score) (Gal4S(b1-4)GlcNAc): -0.355 | glycan array binding signal (z-score) [24]: -0.306 | glycan array binding signal (z-score) [25]: -0.338 | glycan array binding signal (z-score) [26]: -0.342 | glycan array binding signal (z-score) (Kdn(a2-3)Gal(b1-4)GlcNAc): -0.31 | glycan array binding signal (z-score) [27]: -0.337 | glycan array binding signal (z-score) [28]: -0.308 | glycan array binding signal (z-score) [29]: -0.336 | glycan array binding signal (z-score) [30]: -0.326
